# Assay results reported in PubChem BioAssay (NCATS).
# Results filed as inconclusive are left out. Entries that show only a call come without a potency. The source made the active and inactive calls. Unless noted, calls follow the shape of the dose curve; as a rule, active = well fitted curve in the direction sought with a large enough effect; inconclusive = small, poorly fitted or top-dose-only effect, or another doubt; inactive = no such curve, though single readings can be large; an effect the other way counts as inactive or inconclusive.
# How the values were obtained:
# [1] = S16 Schwann cell PMP22 intronic element beta-lactamase assay (AID 624044; calls by dose curve; also: nearly all actives have a fitted effect of over 15% in size); conditions: S16 rat Schwann cells, PMP22 element beta-lactamase FRET, 24 h; ratio activity, negative = inhibition: at 38.3 µM (top of the series) unless noted
# Summary of the method: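 Rat S16 Schwann cells with beta-Lac driven by a PMP22 intronic element, compound-treated 24 h at 37 °C. LiveBLAzer FRET B/G read: 460 nm normalized to potassium clavulanate vs DMSO; 535 nm FRET as viability; concentration-effect curves classified.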
# [2] = tested on: 7G8; test: qHTS profiling for inhibitors of Plasmodium falciparum proliferation (AID 504749); also: nearly all actives have a fitted effect of over 60% in size; conditions: P. falciparum in erythrocytes, SYBR Green DNA, 72 h; series mostly up to 12.8 µM
# Summary of the method: (§1)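 Infected RBCs, 0.3% parasitemia/2.5% Hct final; cpd 72 h, 37 C, 5% CO2; lysis buffer with saponin/triton/SYBR Green I, o/n RT dark; FI 485/535; norm. to artemisinin (0.29 uM) and DMSO.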
# [3] = tested on: CP237; test: as above; conditions: P. falciparum in erythrocytes, SYBR Green DNA, 72 h; series mostly up to 28.7 µM
# Summary of the method: as §1
# [4] = tested on: CP268; test: as above; conditions: P. falciparum in erythrocytes, SYBR Green DNA, 72 h; series mostly up to 28.7 µM
# Summary of the method: as §1
# [5] = tested on: CP291; test: as above; conditions: P. falciparum in erythrocytes, SYBR Green DNA, 72 h; series mostly up to 28.7 µM
# Summary of the method: as §1
# [6] = tested on: CP297; test: as above; conditions: P. falciparum in erythrocytes, SYBR Green DNA, 72 h; series mostly up to 28.7 µM
# Summary of the method: as §1
# [7] = tested on: CP315; test: as above; conditions: P. falciparum in erythrocytes, SYBR Green DNA, 72 h; series mostly up to 28.7 µM
# Summary of the method: as §1
# [8] = tested on: CP335; test: as above; conditions: P. falciparum in erythrocytes, SYBR Green DNA, 72 h; series mostly up to 12.8 µM
# Summary of the method: as §1
# [9] = tested on: DIV17; test: as above; conditions: P. falciparum in erythrocytes, SYBR Green DNA, 72 h; series mostly up to 28.7 µM
# Summary of the method: as §1
# [10] = tested on: Dd2; test: as above; conditions: P. falciparum in erythrocytes, SYBR Green DNA, 72 h; series mostly up to 28.7 µM
# Summary of the method: as §1
# [11] = tested on: FAB9; test: as above; conditions: P. falciparum in erythrocytes, SYBR Green DNA, 72 h; series mostly up to 28.7 µM
# Summary of the method: as §1
# [12] = tested on: ICS; test: as above; conditions: P. falciparum in erythrocytes, SYBR Green DNA, 72 h; series mostly up to 28.7 µM
# Summary of the method: as §1
# [13] = tested on: JCK; test: as above; conditions: P. falciparum in erythrocytes, SYBR Green DNA, 72 h; series mostly up to 28.7 µM
# Summary of the method: as §1
# [14] = tested on: PC15; test: as above; conditions: P. falciparum in erythrocytes, SYBR Green DNA, 72 h; series mostly up to 28.7 µM
# Summary of the method: as §1
# [15] = tested on: SC27B; test: as above; conditions: P. falciparum in erythrocytes, SYBR Green DNA, 72 h; series mostly up to 28.7 µM
# Summary of the method: as §1
# [16] = tested on: TAB113; test: as above; conditions: P. falciparum in erythrocytes, SYBR Green DNA, 72 h; series mostly up to 28.7 µM
# Summary of the method: as §1
# [17] = qHTS assay for small molecule antagonists of peroxisome proliferator-activated receptor delta signaling (AID 588535); conditions: HEK293T PPARd-UAS-bla, beta-lactamase FRET ratio, 18 h; 460 nm channel;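 also: cells co-treated with a PPAR-delta agonist as stimulator during compound exposure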
# Summary of the method: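 HEK293T PPAR-delta-UAS-bla cells, 4000/well, 2% charcoal/dextran FBS; 5 h 37 C; cpd titration; 18 h 37 C; CCF4 2 h RT; FI 460/530 nm; Hill fit → IC50, efficacy.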
# [18] = qHTS assay for small molecule antagonists of retinoid X receptor alpha signaling (AID 588546); conditions: HEK293T RXRa-UAS-bla, beta-lactamase ratio, antagonist mode; measured here: W530 green channel, cytotoxicity proxy;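 also: cells stimulated with 9-cis-retinoic acid as agonist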
# Summary of the method: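 Beta-lactamase reporter inhibition, read as CCF4 fluorescence ratio (ex 405, em 460/530 nm) after 2 h at RT. HEK293T UAS-bla cells, 2500/well, were stimulated with 9-cis-RA at 500 or 100 nM final alongside test compound for 18 h at 37 C.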
# [19] = qHTS assay for small molecule activators of the p53 signaling pathway (AID 651743; active = well fitted activation curve with a large enough effect in the signal ratio, not every such curve was filed as active; the % refers to the signal ratio); conditions: HCT-116 p53RE-bla, beta-lactamase FRET ratio, 16 h; activation: stronger effect = higher value
# Summary of the method: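 Read-out is fluorescence intensity from the LiveBLAzer B/G FRET substrate, added for 2 hours at room temperature after HCT-116 p53RE-bla cells had been incubated with compounds for 16 hours at 37 C.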
# [20] = qHTS assay for small molecule agonists of the antioxidant response element (ARE) signaling pathway measured by Nrf2-dependant transcriptional activity - cell viability counter screen (AID 720653; active = well fitted curve in the direction sought with a large enough effect in the repeat runs; an effect the other way counts as inactive or inconclusive); conditions: ARE-bla HepG2 viability, CellTiter-Glo ATP luminescence, 16 h; stronger effect = lower value
# Summary of the method: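 Cytotoxicity counter screen: intracellular ATP quantified by CellTiter-Glo luminescence in the same ARE-bla HepG2 plates, after 16 h compound exposure and a 2 h beta-lactamase substrate step.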
Structure (SMILES),Potency [1],Potency [2],Potency [3],Potency [4],Potency [5],Potency [6],Potency [7],Potency [8],Potency [9],Potency [10],Potency [11],Potency [12],Potency [13],Potency [14],Potency [15],Potency [16],max response [17] [%],max response [18] [%],activation [19],max response [20]
NCC[C@H](O)C(=O)N[C@H]1C[C@@H](N)[C@@H](O[C@H]2O[C@@H](CN)[C@@H](O)[C@@H](O)[C@@H]2N)[C@@H](O[C@H]2O[C@@H](CO)[C@@H](O)[C@@H]2O)[C@@H]1O,inactive,inactive,inactive,inactive,inactive,inactive,inactive,inactive,inactive,inactive,inactive,inactive,inactive,inactive,inactive,–,–,–,–,–
CN[C@@H](C)[C@H]1CC[C@@H](N)[C@@H](O[C@@H]2[C@@H](O)[C@@H](O[C@H]3OC[C@@](C)(O)[C@@H](NC)[C@@H]3O)[C@H](N)C[C@@H]2N)O1 (tested in a mixture with another compound),inactive,inactive,inactive,inactive,inactive,inactive,inactive,inactive,inactive,inactive,inactive,inactive,inactive,inactive,inactive,inactive,–,–,–,–
C[C@@H]1O[C@H](O[C@@H]2C=C3CC[C@H]4[C@@H](CC[C@]5(C)[C@@H](c6ccc(=O)oc6)CC[C@]45O)[C@@]3(C)CC2)[C@@H](O)[C@H](O)[C@@H]1O,inactive,inactive,inactive,inactive,inactive,inactive,inactive,inactive,inactive,inactive,inactive,inactive,inactive,–,inactive,inactive,–,–,–,–
CC(C)N(CC[C@@](C(N)=O)(c1ccccc1)c1ccccn1)C(C)C,inactive,inactive,inactive,inactive,inactive,inactive,inactive,inactive,inactive,inactive,inactive,inactive,inactive,inactive,inactive,inactive,–,–,–,–
COc1cc(N)c(Cl)cc1C(=O)N[C@@H]1CN2CCC1CC2,inactive,inactive,inactive,inactive,inactive,inactive,inactive,inactive,inactive,inactive,inactive,inactive,inactive,inactive,inactive,inactive,–,–,–,–
CCN[C@]1(c2cccs2)CCCCC1=O,inactive,inactive,–,inactive,inactive,inactive,inactive,inactive,inactive,inactive,inactive,inactive,inactive,inactive,inactive,inactive,–,–,–,–
CN(C)[C@@H]1C(=O)C(C(N)=O)=C(O)[C@]2(O)C(=O)C3=C(O)c4c(O)ccc(Cl)c4[C@](C)(O)[C@H]3C[C@@H]12,inactive,–,inactive,inactive,–,inactive,inactive,–,inactive,–,inactive,–,inactive,inactive,inactive,inactive,–,–,–,–
CNC(=O)N(C)c1nnc(C(C)(C)C)s1,–,–,–,–,–,–,–,–,–,–,–,–,–,–,–,–,22,-11.1,-3.47% (inactive),4.89% (inactive)
N[C@H]1C[C@H]1c1ccccc1,inactive,inactive,inactive,inactive,inactive,inactive,inactive,inactive,inactive,inactive,inactive,inactive,inactive,inactive,inactive,inactive,–,–,–,–
COc1nc(NC(C)C)nc(NC(C)C)n1,–,–,–,–,–,–,–,–,–,–,–,–,–,–,–,–,7.33,-4.65,-5.88% (inactive),5.54% (inactive)
CC(C)N1C(=O)c2ccccc2NS1(=O)=O,–,–,–,–,–,–,–,–,–,–,–,–,–,–,–,–,55.3,-4.57,2.08% (inactive),7.65% (inactive)
